Laboratory results as given in the supplement of paper PMC11417369.
In all, about 25,000 sequences were measured (“ln(normalized median fluorescence intensity)”: median about 9.3, highest 2% from about 10 on). Only a selection was taken, and the highest values are over-represented in it overall.

test system: PF3D7_0420300 AP2 domain 1 (GST-tagged); assay: gcPBM binding intensity (ln(normalized median fluorescence intensity)); higher = stronger DNA binding
How it was run: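 Plasmodium falciparum DNA-binding domains carrying a GST tag were expressed in E. coli and applied for 1 h, at about 25 μg on average, to an Agilent 4 × 180k array. The array held primer-extended double-stranded 36-bp intergenic genomic probes together with negative controls, and binding took place in 1× PBS with 1% milk, 0.2 mg/ml BSA, 0.5% salmon testes DNA and 0.03% Triton X-100. An Alexa488 anti-GST antibody detected bound protein, and the array was scanned at 488 nm. Binding intensity is taken as the highest Masliner-normalised natural-log median intensity across replicate spots of either probe orientation.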

Sequence | gcPBM binding intensity (ln)
TATATATATATATATACACACATATATACCTATATA [CACACA_site6085] | 9.31
TATACACATATATAAACACACAAAAAAAAAAAAAAA [CACACA_site7041] | 9.38
AATAAAAAGGAACACACACACACACCGATATATATA [CACACA_site5895] | 10.2
TTTATAACATTTAAGAGTACAAAAAAATAAATAAAT [XGTACX_site1264] | 9.37
TCTAATGATATATACACACACATATAGATTTATATA [CACACA_site7044] | 9.64
TGAAAAAAGAAAAATACACACATATAACATAATATA [CACACA_site7126] | 9.83
ATAAAACAAAGACACACACACATACACAAAAAAAAA [CACACA_site7752] | 10.2
ATTGTGCTCATCAGCACACACAACATCATGTAATAA [CACACA_site1863] | 9.47
ATAAATAAAGGACACACACACACACTAGAAAAAAAA [CACACA_site5450] | 10
TATATACATAGACACCCACACACAAAAAAAAAAAAA [CACACA_site8186] | 9.75
ATATTGTAAGTAAACACACACACATCTATAGGTATA [CACACA_site6462] | 9.96
AACACATACAAACACACACACAAAAAAAAAAAAAAA [CACACA_site393] | 9.78
TATTATCTCTTATGAACACACATTTTTATTTTCAAA [CACACA_site3353] | 9.31
TATGTGCACCCATATACACACACAAATACAATGATA [CACACA_site8295] | 9.81
AAAATTCTTCGGGGGAGTACAAGGATATTCTACGTT [XGTACX_site3974] | 9.53
CAACAATTTCGTCATACACACATTCAGAATATAGAT [CACACA_site7166] | 9.68
AAAAAAAAAAAACACACACACATATATATATATATA [CACACA_site732] | 9.75
AAAGAAGGGGGGGGAAAAAAAAATAAAAGAGGAAAA [XGTACX_negctrl_site92] | 9.59
TTGATTTCATTTTAAGTGCATAACTAATATTATATA [GTGCAC_site9713] | 9.14

Sequence | gcPBM binding intensity (ln)
TGGAAAAATAGGCACACACACATATATACATATATA [CACACA_site1297] | 10
AAAGAAAATTAAAAAGAACACACAAATATATATATA [CACACA_site9196] | 9.67
CACACTAAAAGACACACACACACACGCATATAAATA [CACACA_site7874] | 10.2
CCTATAAATGCATTCACACATATATATTTATATTAT [CACACA_site6086] | 9.26
AAAAAAAAAAAAAGTACACACATACAGATAAATATA [CACACA_site5067] | 9.66
TAACCATACATACATACACACACACCCACATATATA [CACACA_site8951] | 10.1
TCATAAATTAAACACACACACACATCTGGATACCCC [CACACA_site9096] | 10.3
AAAAAAAAAAAAGAAACACACACATATATATATATA [CACACA_site8525] | 9.69
AATATGTAGTAATCAAGTACTAATGTCTTAATTCGG [XGTACX_site308] | 9.27
AAAAAAAACAGACACACACACATACACATACATACA [CACACA_site2857] | 10.2
CCCACAGACGGACACACACACATATATATATATATA [CACACA_site4351] | 9.81
TGATATTTTTCCATAGTGCAAAATATAGTAATGTAT | 9.11
TTTCCCATAGGAAAAACACACATATATTATATATAA [CACACA_site1981] | 9.12
TGTGCCCAAAATTATGCACACACCTAAAATTAATTT [CACACA_site2914] | 9.42
ATTATATATAAGAAGAGTACTGAATATGTGCAATAT [XGTACX_site4471] | 9.55
CACAGACACGGACACACACACATATATAATATATAT [CACACA_site4495] | 9.98
ATATAAGAAAAGCACACACACACAAAAAAAAAAAAA [CACACA_site2827] | 10.1
TAAATGTAAAACGAAATGCACACTATGGAAAATATA [CACACA_site724] | 9.66
AAAAAAAAAAGACACACACACAAAATAAACAAACAA [CACACA_site7308] | 10.3

Sequence | gcPBM binding intensity (ln)
TTGGCATACGGACACACACACACACCCAGACATATA [CACACA_site4492] | 10.2
CATATAAAAAGACACACACACACATATATATATATA [CACACA_site940] | 10
ACCATATAAATAAACACACACACACCCATATATATA [CACACA_site2321] | 10.2
TAATAAACCAAACTAAACAATATATCAAAAAGCACA [CACACA_negctrl_site269] | 9.75
TTATTATTAAGACACACACACAAAAAAAAAAAAAAA [CACACA_site6805] | 9.73
TACACCCACCAACACACACACACACCCAAAAAAAAA [CACACA_site498] | 10.1
AAAAAAAACGGACACACACACATTCAATATAAAACA [CACACA_site4189] | 10.2
CTATTTCAGAAACACACACACACAAACAAACATATA [CACACA_site978] | 9.93
TAATTTCTTTAGGGGGTGCTTTTATAGTTTTTATTA | 10.1
TTTCTTATATAAGTGTACTAAAATATATATATGCAA [GTGCAC_negctrl_site546] | 9
TATATACATACATATACACACATATATATATATATA [CACACA_site401] | 9.44
AAAAAAAATAAACACACACACATACCCATAAATATA [CACACA_site5980] | 10.1
TTGTGTTTTATTATTTTATTATTACTATTATAATGT [GTGCAC_negctrl_site484] | 9.62
TATATATATATGTGTAGTACAACAAATATGAAAAAT [XGTACX_site4059] | 9.54
TCTATATAGATTTGCACACATAAAAATGCTTATATA [CACACA_site2389] | 9.27
TCATTTCACGGACACACACACACAATATATTTCCTT [CACACA_site6023] | 10.2
AAAAAAAAAAAAAAGACACACATATATATATATATA [CACACA_site633] | 9.15
CTAGCAAATACATACACACACACACCGATACAGATA [CACACA_site5853] | 10.2
GTATCAAAAGAATACACACACACATACATATATATA [CACACA_site3796] | 10.2
